Measurements from PubChem BioAssay (NCI).
Compounds without any hit were thinned out: in the full panel of roughly 83,000, 20% have a hit.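 Step 1: grow cells in 96-well plates. Step 2: add test compound at a single concentration. Step 3: incubate 48 h. Step 4: record percent growth.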 The source made the active and inactive calls. Rule for the calls: active = growth percent below 10; inactive = the rest.

system: HL-60(TB) leukemia; experiment: NCI-60 one-dose screen, 48 h (100 = growth as untreated, 0 = no growth, -100 = all killed); settings: 10 µM unless noted

Row | Structure (SMILES) | growth
1 | COC(=O)c1ccc(NC(N)=NCCC(C)(C)c2ccc(C(F)(F)F)cc2)nc1 | -41.4% (active)
2 | O=C(Nc1ccccc1O)c1ccccc1Nc1ccnc(C(F)(F)F)c1 | 68.3% (inactive)
3 | O=C(CCCCCCCn1cc(-c2cccnc2)nn1)Nc1ccccc1-c1ccccc1 | 45.7% (inactive)
4 | CCCCc1n(Cc2ccc3ccccc3n2)cc[n+]1Cc1ccc2ccccc2c1 | -46.1% (active)
5 | N#Cc1c(NC(=O)c2cccs2)[n+]([O-])c2cc(C(F)(F)F)ccc2[n+]1[O-] | 89% (inactive)
6 | COc1ccc(Br)cc1NC(=O)Nc1cccc2c1ccn2Cc1ccnc(N)c1 | 10.5% (inactive)
7 | O=C(Nc1ccc(Nc2ncnc3sc4c(c23)CCOC4)cc1)Nc1ccc(Cl)c(C(F)(F)F)c1 | 98.9% (inactive)
8 | Cc1ccc(S(=O)(=O)c2nc(-c3ccccc3)oc2SCC(N)=O)cc1 | 65.3% (inactive)
9 | COc1ccc(NC(=O)c2sc3nc(C)c(C(C)=O)cc3c2N)cc1 | 94% (inactive)
10 | COc1cc(CCC[P+](c2ccccc2)(c2ccccc2)c2ccccc2)c(OC)c(OC)c1OC | 65.7% (inactive)
11 | CC(=O)Nc1ccc(C(=O)c2ccc(S(=O)(=O)Nc3ccccc3)cc2)cc1 | 102% (inactive)
12 | C(=C1c2ccccc2-c2ccccc21)c1ccncc1 | 9.03% (active)
13 | CN(C)c1ccc(/C=C/c2ccnc3c(O)cccc23)cc1 | -26% (active)
14 | COc1cc(C(=O)N2N=C(c3ccc(S(C)(=O)=O)cc3)CC2c2ccco2)cc(OC)c1OC (configuration not stated) | 90.3% (inactive)
15 | C/C(Cc1ccc(Cl)cc1)=C(\c1ccc(OCCN2CCCCCC2)cc1)c1ccc(OC(=O)C2CCCCC2)cc1 | 17.6% (inactive)
16 | O=c1c2cc(Br)cc(Br)c2nc(-c2ccc(Cl)cc2)n1/N=C/c1cccc(F)c1 | 71% (inactive)
17 | CCN1CCN(CC(=O)Nc2nc3ccc(NCc4ccc(C)cc4)cc3s2)CC1 | 32.5% (inactive)
18 | CCCCOc1ccc(NC(=O)Nc2nnc(C)s2)cc1 | 80.7% (inactive)
19 | COc1ccc(-c2nc(-c3cc(OC)cc(OC)c3)[nH]c2-c2ccc(OC)cc2)cc1 | 30.1% (inactive)

Row | Structure (SMILES) | growth
20 | O=C(Oc1ccc([N+](=O)[O-])cc1)c1ccc(CBr)cc1 | 71.8% (inactive)
21 | Cc1cc(Oc2ccccc2)ccc1Nc1ncnc2ccc(-c3cnc(Cl)c(NS(C)(=O)=O)c3)cc12 | 30.3% (inactive)
22 | CC(C)(O)CC(=O)NCCn1ccc2ncnc(Nc3ccc(Oc4cccc(C(F)(F)F)c4)c(Cl)c3)c21 | 2.51% (active)
23 | Cc1cc(C)cc(OCC(=O)O)c1 | 86% (inactive)
24 | CCS/C(Nc1ccccc1)=C(\C#N)C(=O)Nc1ccc(OC)cc1 | -15.6% (active)
25 | Cc1cc2oc(/C=C/c3ccccc3)cc(=O)c2c(C)c1Cl | 80.8% (inactive)
26 | COc1ccc(O)c(-c2cc(-c3ccccc3)c(C#N)c(=O)[nH]2)c1 | 112% (inactive)
27 | C=C1C(=O)O[C@H]2[C@H]1CC/C(COC(=O)CCSSCCC(=O)OC/C1=C/CC[C@@]3(C)O[C@H]3[C@H]3OC(=O)C(=C)[C@@H]3CC1)=C\CC[C@@]1(C)O[C@@H]21 | -47.9% (active)
28 | C=C1CC[C@@H]2[C@](C)(COC(C)=O)[C@H](OC(C)=O)CC[C@@]2(C)[C@@H]1CC(Nc1ccc(S(=O)(=O)NC(C)=O)cc1)C1=CCOC1=O (some centres not stated) | -31.1% (active)
29 | CCN(CC)CCCNc1cc(OC)cc2cccnc12 | 94.7% (inactive)
30 | COc1cc(/C=C/c2cc(/C=C/c3ccc(O)c(OC)c3)n(-c3c(C)cccc3C)c(=O)n2)ccc1O | 6.05% (active)
31 | COc1ccc(NC(=O)c2ccc(C(=O)Nc3ccc(OC)cc3OC)cc2)c(OC)c1 | 88.5% (inactive)
32 | Cc1cc2nc(NC(=O)CN3CCN(CCN4C(=O)c5cccc6cccc(c56)C4=O)CC3)sc2cc1C | 52.3% (inactive)
33 | Cc1ccc2c(C(C[N+](=O)[O-])c3ccco3)c(-c3ccccc3)[nH]c2c1 (configuration not stated) | -5.69% (active)
34 | COc1cc(CCC[P+](c2ccccc2)(c2ccccc2)c2ccccc2)cc2c1OCO2 | 10.3% (inactive)
35 | Cc1cc2c(C)c3cc(C)c(N)cc3nc2cc1N | 19% (inactive)
36 | c1ccc2c(NCCCN3CCN(CCCNc4c5ccccc5nc5ccccc45)CC3)c3ccccc3nc2c1 | -23.8% [100 µM] (active)
37 | S=C(c1ccc2c(c1)OCO2)N1CCN(c2ccccc2Cl)CC1 | 87.6% (inactive)
